S2 tox = reduces viability in counter-screen for ATXN expression inhibitors | S2 cells (HEK-293 line with an ATXN2-luciferase reporter) viability, CellTiter-Fluor protease fluorescence, 24 h | Potency, µM (highest dose often 56.7 µM), usual class: cytotoxic | hit rate 0.49% among 400,000 | AID 651635; note: nearly all actives have a fitted effect of over 40% in size
ATXN2 expr inh = ATXN2 expression inhibition | AID 1745845 | Potency, µM (doses to about 57 µM), for the others: at the highest dose activity change, negative = inhibition, actives largely listed as inhibitors | hit rate 0.72% among 360,000 | HEK-293 ATXN2-luciferase reporter, luminescence, 24 h; note: % is set by controls: 0 for no effect and ±100 for the full control effect; nearly all actives have a fitted effect of over 55% in size
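ATXN2-luciferase reporter cells (luciferase flanked by upstream and downstream ATXN2 gene portions) were treated 24 h at 37 °C with compounds at up to 57 uM. SteadyGlo luminescence gave expression; GF-AFC fluorescence gave viability.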
VP16 counter = inhibits Gal4-VP16 luciferase reporter, ROR gamma counter-screen. Drosophila S2 Gal4-VP16 UAS-luciferase, luminescence, 20 h. Potency, µM (titrated, usually from 53.6 µM), for inactives: at the highest dose activity, negative = inhibition, usual class: inhibitors. hit rate 3.5% among 310,000;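 note: Gal4-VP16 expression switched on by copper sulfate through the metallothionein promoter; % is set by controls: 0 for no effect and ±100 for the full control effect; nearly all actives have a fitted effect of over 50% in size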
RORg inh = blocks mouse ROR gamma transcriptional activity; AID 2551; Drosophila S2 Gal4-RORgamma UAS-luciferase reporter, 20 h; hit rate 5.4% among 310,000; Potency, µM (series often up to 53.6 µM), inactives show top-dose activity change, negative = inhibition, most hits filed as inhibitors; P51450; note: % is set by controls: 0 for no effect and ±100 for the full control effect; nearly all actives have a fitted effect of over 60% in size
Target sequence (P51450 whole entry, looked up, the tested form may be a part): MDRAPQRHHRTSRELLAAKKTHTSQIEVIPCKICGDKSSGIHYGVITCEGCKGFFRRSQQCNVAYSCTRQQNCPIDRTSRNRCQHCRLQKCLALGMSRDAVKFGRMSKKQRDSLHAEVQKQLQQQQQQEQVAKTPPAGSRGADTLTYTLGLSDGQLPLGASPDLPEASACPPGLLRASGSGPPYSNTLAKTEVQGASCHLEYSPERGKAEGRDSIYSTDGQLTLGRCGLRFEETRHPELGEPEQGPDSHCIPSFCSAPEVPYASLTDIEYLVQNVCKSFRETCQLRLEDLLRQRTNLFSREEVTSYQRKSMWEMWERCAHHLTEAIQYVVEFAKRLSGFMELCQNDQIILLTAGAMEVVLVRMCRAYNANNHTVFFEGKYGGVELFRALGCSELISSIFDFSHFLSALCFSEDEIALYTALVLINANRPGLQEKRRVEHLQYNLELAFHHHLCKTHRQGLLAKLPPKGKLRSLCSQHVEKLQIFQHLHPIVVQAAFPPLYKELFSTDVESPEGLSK
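In this cell-based reporter format, copper sulfate (700 uM final) drives Gal4–ROR gamma fusion expression from a metallothionein promoter in Drosophila Schneider cells; compounds preincubated 1 hr, reporter read after 20 hr at ambient temperature.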
TGFb inhibitor = inhibitors of TGF-b signaling | HepG2 CAGA-GFP TGF-b/SMAD3 reporter, GFP fluorescence, 18 h; TGF-beta stimulated, 500 pg/mL final | hit rate 1.2% among 410,000 | Potency, µM (top dose mostly 46.1 µM), inactives show at the highest dose activity, negative = inhibition, usual class: inhibitors; note: % is set by controls: 0 for no effect and ±100 for the full control effect; nearly all actives have a fitted effect of over 65% in size
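TGF-beta reporter screen: HEPG2 CAGA-GFP, 1% FBS, 500 pg/mL TGF-beta final, 18 h; per-cell GFP summed per well; curves fitted and categorized by class.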
HepG2 viability = counter-screen for TGF-b inhibitors: cytotoxicity in HepG2 cells; Potency, µM (highest dose often 46.1 µM), for inactives: at the highest dose activity change, negative = cytotoxicity, usual class: cytotoxic; HepG2 CAGA-GFP viability, ATP luminescence, 18 h; hit rate 0.76% among 410,000
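HepG2 CAGA-GFP cells (1000/well, DMEM with 1% FBS) received compound, then TGF-beta at 500 pg/mL final, and were incubated 18 hours at 37 degrees C. Viability was read by CellTiter-Glo luminescence. Media-only wells were set as complete cell-killing and DMSO as no toxicity.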
* hit, by the source's call; i = inactive; ? = inconclusive; · = no result given; ! = not confirmed by another sample; [ ] = dose if it differs, or a comment. The list is not random: actives were taken first. Their share in the collection is about 6.3%. Calls come from the whole dose curve; as a rule, active = well fitted curve in the direction sought with a large enough effect; inconclusive = small, poorly fitted or top-dose-only effect, or another doubt; inactive = no such curve, though single readings can be large; an effect the other way counts as inactive or inconclusive. Potency is the fitted concentration of half-maximal effect.

SMILES | S2 tox | ATXN2 expr inh | VP16 counter | RORg inh | TGFb inhibitor | HepG2 viability
CCCNC(=O)C1CCC(Cn2c(=O)c3sccc3n(CC(=O)Nc3ccccc3C)c2=O)CC1 (configuration not stated) | i | 15% | · | · | 14% | 8%
CCN(C(=O)c1c([N+](=O)[O-])cnn1C)c1ccccc1 | i | · | · | · | -7% | -2%
COc1cc(CNC(=O)C2CC2)ccc1OCc1ccccc1 | i | 21% | -6% | 32µM* | 2% | -37%
CNc1ccc(/C=C2\COc3ccccc3C2=O)cc1[N+](=O)[O-] | i | 43% | ? | 37% | 16% | 6%
C=CCN1C(=O)/C(=C\c2ccc(OC(=O)c3ccco3)c(OC)c2)SC1=S | ? | · | -19% | 18% | 36% | 3%
Cc1ccccc1OCc1nc(-c2ccc(NC(=O)c3ccc4c(c3)OCO4)cc2)no1 | ? | ? | ? | ? | ? | 20µM*
CCc1ccc(NC(=O)C2CCN(S(=O)(=O)c3ccc4c(c3)CC(C)N4C(C)=O)CC2)cc1 (configuration not stated) | ? | 13µM* | ? | -30% | ? | -17%
Cc1ccc(N2CCN(C(=O)c3ccccc3Br)CC2)c(C)c1 | i | -4% | -10% | 5% | 3% | -10%
COC(=O)[C@@]1(Cc2ccc(OC)cc2)[C@@H]2C(=CC(=O)[C@H]2CC(=O)C(=O)N2CCCC2)CN1C(=O)c1ccccc1 | 28µM* | ? | 4µM* | ? | ? | -46%
Nc1cccc(-c2nc3cc(S(=O)(=O)c4ccc5oc(-c6cccc(N)c6)nc5c4)ccc3o2)c1 | ? | ? | 5µM* | 4.5µM* | ? | -50%
Cc1ccc(C2(c3noc(CN(C)Cc4ccccn4)n3)CCCC2)cc1 | i | -1% | -1% | 16µM* | 3% | -4%
Cc1ccccc1-c1nc2c(=O)n(C)c(=O)nc-2n(C)n1 | · | · | · | · | 0.63µM* | 1.1µM*
N#Cc1c(NC(=O)COC(=O)c2ccc(O)cc2O)sc2c1CCC2 | i | 7% | · | · | -1% | 1%
O=C(N/N=C/c1ccccn1)c1cc(-c2ccc(Br)cc2)nc2ccccc12 | ? | ? | 1.1µM* | 0.63µM* | ? | -9%
O=C1c2ccccc2C(=O)C1c1ccncc1 | i | -27% | 11µM* | ? | 30% | -9%
COc1ccc(C2CC(c3cccc(F)c3)=NN2c2ccc(S(N)(=O)=O)cc2)cc1 (configuration not stated) | · | ? | · | · | 11µM* | -98%
COc1cccc2c1nc(C)c1cc(C)oc12 | i | 38% | -16% | -77% | -5% | -14%
N/C(=N\OC(=O)c1ccc2ccccc2c1)c1ccccn1 | i | 11µM* | 7.9µM* | 4.5µM* | -9% | -41%
COc1ccc2nc(-c3ccc(N(C)C)cc3)sc2c1 | · | · | 5µM* | 0.63µM* | · | ·
O=C(O)c1ccccc1NS(=O)(=O)c1cccc2cccnc12 | i | 1% | 4% | -17% | 2% | -1%
Cc1ccc(/C=N/NC(=O)CN2CCN(S(=O)(=O)c3ccc(Br)cc3)CC2)s1 | i | 3% | ? | ? | 4% | -2%
FC(F)(F)c1ccccc1-n1c(-c2ccco2)n[nH]c1=S | i | -29% | ? | 14µM* | 3% | -2%
CSc1ccccc1NS(=O)(=O)c1cccc2nonc12 | i | 5% | -18% | 11µM* | -20% | -6%
COc1ccc(CN2COc3ccc4c(-c5ccccc5)cc(=O)oc4c3C2)cc1OC | · | 7% | · | · | 15% | -22%
CNC(=O)c1cc(Oc2ccc(NC(=O)Nc3ccc(Cl)c(C(F)(F)F)c3)cc2)ccn1 | 16µM* | 18µM*! | 8.9µM* | ? | ? | 16µM*!
SMILES | S2 tox | ATXN2 expr inh | VP16 counter | RORg inh | TGFb inhibitor | HepG2 viability
COc1ccc(OCCNC(=O)C2(C)CCN2Cc2ccc(SC)cc2)cc1 (configuration not stated) | i | ? | · | · | ? | -19%
CCOc1ccccc1NC(=O)C1CCN(S(=O)(=O)c2cc(Br)cc3c2N(C(C)=O)CC3)CC1 | i | 14% | · | · | -3% | 10%
COc1cccc(Cn2c(=O)c(-c3cccc(F)c3)nc3cncnc32)c1 | · | · | 6% | -7% | · | ·
CC(C)N=C(NS(=O)(=O)c1ccccc1)C(Cl)(Cl)Cl | ? | ? | ? | 7.1µM* | ? | -94%
C[C@@H]1CN([C@H](C)CO)S(=O)(=O)c2ccc(Br)cc2O[C@@H]1CN(C)Cc1ccc(C(=O)O)cc1 | i | 5% | · | · | 0% | 2%
Cc1cc(-c2ccnc(-n3ncc(C(=O)NCc4cccnc4)c3C3CC3)n2)c(C)s1 | i | · | · | · | · | ·
Cc1c(C(=O)N/N=C/c2ccoc2)cccc1[N+](=O)[O-] | i | 8% | ? | -4% | 5% | 0%
C/C(=C(\CCOC(=O)c1ccccc1)SS/C(CCOC(=O)c1ccccc1)=C(/C)N(C=O)Cc1cnc(C)nc1N)N(C=O)Cc1cnc(C)nc1N | i | · | · | · | · | ·
O=C1c2ccc([N+](=O)[O-])cc2S(=O)(=O)N1Cc1ccccc1 | i | -5% | ? | -17% | 0% | -16%
N#CC1(c2cccc(C(=O)Nc3cc(Oc4ccc5nc(NC(=O)C6CC6)sc5n4)ccc3F)c2Cl)CC1 | · | -10% | · | · | · | ·
COc1cc(Cl)ccc1NC(=S)N(CCCN1CCOCC1)Cc1cn(C)c2ccccc12 | i | ? | ? | 11µM* | -8% | 3%
COc1cccc(/C=N/Nc2snc(SC)c2C#N)c1O | i | -13% | ? | ? | 10µM* | -47%
COc1ccc(/C=C/C(=O)c2cc(F)ccc2OC(=O)c2ccc(OC)c(OC)c2)cc1OC | i | · | ? | 8.9µM* | 0% | -30%
CCN1CCN(c2ccc(Cl)cc2NC(=O)c2ccc(-n3nc(C)cc3C)cc2)CC1 | i | ? | · | · | -6% | 22µM*
Clc1ccc2c(ccc[n+]2CCC2CCCCC2)c1 | · | · | · | · | 3% | -3%
CC(NC(=S)Nc1c(Br)cccc1OC(F)F)C(C)(C)C (configuration not stated) | i | 7% | ? | 10µM* | -2% | -10%
COc1ccc2nc3cc(Cl)ccc3c(Nc3ccc(O)c(CN4CCN(C)CC4)c3)c2c1 | ? | ? | · | · | 11µM* | -72%
